According to PubChem BioAssay (NCI):
Where “and” joins values, the source holds several entries; their conditions need not be identical. Identical values can stand only once. Compounds without any hit were thinned out: in the full panel of roughly 83,000, 20% have a hit.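 The test compound was applied at a single concentration to cells in 96-well plates for 48 hours, and percent growth was recorded.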 Calls of active or inactive are those of the source. The calls were made as follows: active = growth percent below 10; inactive = the rest.

Tests used:
Test in all cases: NCI-60 one-dose screen, 48 h (100 = growth as untreated, 0 = no growth, -100 = all killed)
Conditions in all cases: 10 µM unless noted
[1] = tested on: NCI-H23 lung
[2] = tested on: NCI-H226 lung
[3] = tested on: NCI-H322M lung
[4] = tested on: HOP-62 NSCLC
[5] = tested on: NCI-H460 lung
[6] = tested on: HOP-92 NSCLC
[7] = tested on: NCI-H522 lung
[8] = tested on: A549/ATCC NSCLC
[9] = tested on: 786-0 renal
[10] = tested on: COLO 205 colon
[11] = tested on: DU-145 prostate
[12] = tested on: K-562 leukemia
[13] = tested on: MALME-3M melanoma
[14] = tested on: MDA-MB-231 breast
[15] = tested on: RXF 393 renal
[16] = tested on: SF-268 CNS
[17] = tested on: SF-295 CNS
[18] = tested on: SF-539 CNS
[19] = tested on: UACC-257 melanoma
[20] = tested on: M14 melanoma

Row | Structure (SMILES) | growth [1] | growth [2] | growth [3] | growth [4] | growth [5] | growth [6] | growth [7] | growth [8] | growth [9] | growth [10] | growth [11] | growth [12] | growth [13] | growth [14] | growth [15] | growth [16] | growth [17] | growth [18] | growth [19] | growth [20]
1 | NS(=O)(=O)c1ccc(C(=O)N=Nc2c(O)[nH]c3c(F)cccc23)cc1 | 94.9% (inactive) | 96.8% (inactive) | 98.2% (inactive) | 97.1% (inactive) | 111% (inactive) | 98.2% (inactive) | 91.2% (inactive) | 99.9% (inactive) | 103% (inactive) | 106% (inactive) | 113% (inactive) | 107% (inactive) | 95.9% (inactive) | 106% (inactive) | 97.3% (inactive) | 107% (inactive) | 103% (inactive) | 94.8% (inactive) | 103% (inactive) | 101% (inactive)
2 | NS(=O)(=O)OCC1OC(n2cnc3cncnc32)C(O)C1O (stereo not given) | 6.16% [0.1 µM] (active) and 3.98% [0.1 µM] (active) | 16.8% [0.1 µM] (inactive) | -26.7% [0.1 µM] (active) and 12.1% [0.1 µM] (inactive) | -21.5% [0.1 µM] (active) and -12.7% [0.1 µM] (active) | 2.5% [0.1 µM] (active) and 0.409% [0.1 µM] (active) | 10.2% [0.1 µM] (inactive) and 3.58% [0.1 µM] (active) | 2.73% [0.1 µM] (active) and -11.8% [0.1 µM] (active) | 11.1% [0.1 µM] (inactive) and 13.4% [0.1 µM] (inactive) | 8.57% [0.1 µM] (active) and 11.9% [0.1 µM] (inactive) | 32.2% [0.1 µM] (inactive) and 27.1% [0.1 µM] (inactive) | 13.2% [0.1 µM] (inactive) | 9.29% [0.1 µM] (active) and 7.85% [0.1 µM] (active) | 81.6% [0.1 µM] (inactive) and 50.7% [0.1 µM] (inactive) | -25.1% [0.1 µM] (active) and -14.3% [0.1 µM] (active) | 11.7% [0.1 µM] (inactive) and 1.25% [0.1 µM] (active) | 9.46% [0.1 µM] (active) and 13.5% [0.1 µM] (inactive) | 24% [0.1 µM] (inactive) | -2.66% [0.1 µM] (active) and -4.82% [0.1 µM] (active) | 60.8% [0.1 µM] (inactive) and 58.2% [0.1 µM] (inactive) | 31.1% [0.1 µM] (inactive) and 16.6% [0.1 µM] (inactive)
3 | CN(C)CCCn1c2c(c3ccc(N4CCNCC4)cc3c1=O)C(=O)c1ccccc1-2 | -59.5% (active) | 14.2% (inactive) | 13% (inactive) | -34.7% (active) | -47.9% (active) | 18.4% (inactive) | 5.51% (active) | -61.7% (active) | -95.3% (active) | 4.57% (active) | -30.1% (active) | -28.5% (active) | 21% (inactive) | -49.7% (active) | -78.8% (active) | -24.8% (active) | -5.76% (active) | 52.7% (inactive) | 37.3% (inactive) | 19.4% (inactive)
4 | COc1cc(F)c(/C=C/c2cc(/C=C/c3cc(OC)c(OC)cc3F)n(-c3cc(F)cc(F)c3)n2)cc1OC | -20.2% (active) | 98.1% (inactive) | 15.2% (inactive) | 85.8% (inactive) | 47% (inactive) | 80.9% (inactive) | 47.1% (inactive) | 44.1% (inactive) | 88.3% (inactive) | 115% (inactive) | 43.1% (inactive) | 20.3% (inactive) | -6.11% (active) | 54.9% (inactive) | 85.6% (inactive) | 34% (inactive) | 54.2% (inactive) | 83.4% (inactive) | 24% (inactive) | -19.5% (active)
5 | COc1ccc(/C=C/C(=O)c2cc3c(N)c(C(=O)Nc4ccccc4Cl)sc3nc2C)cc1 | 52.3% (inactive) | 27.4% (inactive) | 62.3% (inactive) | 45.3% (inactive) | 32.6% (inactive) | 9.45% (active) | 15.4% (inactive) | 33.8% (inactive) | -20.4% (active) | 69.8% (inactive) | 46.3% (inactive) | 38.9% (inactive) | 21% (inactive) | 33.8% (inactive) | -3.54% (active) | 53.3% (inactive) | 48.5% (inactive) | 36.2% (inactive) | 63.8% (inactive) | 12.1% (inactive)
6 | CCCCCCCCCCCCCCCCCCn1cc(COc2ccc(C=O)cc2)nn1 | 90.4% (inactive) | 102% (inactive) | 108% (inactive) | 104% (inactive) | 102% (inactive) | 135% (inactive) | 89% (inactive) | 91.2% (inactive) | 94.9% (inactive) | 113% (inactive) | 92.4% (inactive) | 85.9% (inactive) | 106% (inactive) | 110% (inactive) | 113% (inactive) | 93.7% (inactive) | 98.7% (inactive) | 98.5% (inactive) | 109% (inactive) | 92.8% (inactive)
7 | Cc1ccc(-c2nc3nc(-c4ccccc4)nc(N4CCN(S(=O)(=O)c5ccccc5)CC4)c3o2)cc1 | 88.3% (inactive) | 76.5% (inactive) | 101% (inactive) | 72.3% (inactive) | 73.3% (inactive) | 95.1% (inactive) | 72.9% (inactive) | 91.5% (inactive) | 61% (inactive) | 125% (inactive) | 96.6% (inactive) | 97.7% (inactive) | 84.2% (inactive) | 72.4% (inactive) | 66.3% (inactive) | 66.8% (inactive) | 74.7% (inactive) | 52.5% (inactive) | 99% (inactive) | 96.7% (inactive)
8 | COc1ccc2c(c1)oc1c(C)c3c(c(C)c12)C(=O)N(Nc1ccccc1)C3=O | 98.5% (inactive) | 106% (inactive) | 95.5% (inactive) | 88.9% (inactive) | 98.9% (inactive) | 100% (inactive) | 95.7% (inactive) | 112% (inactive) | 92.8% (inactive) | 94% (inactive) | 97.4% (inactive) | 101% (inactive) | 99.5% (inactive) | 105% (inactive) | 116% (inactive) | 100% (inactive) | 97.1% (inactive) | 95.1% (inactive) | 109% (inactive) | 95.3% (inactive)
9 | Cc1ccc(-c2nc3nc(-c4ccc(Br)cc4)nc(N4CCCNCC4)c3o2)cc1 | 97.9% (inactive) | 103% (inactive) | 68.9% (inactive) | 82% (inactive) | -73% (active) | 91.7% (inactive) | 72.6% (inactive) | -74.7% (active) | -90.6% (active) | -49% (active) | 14.2% (inactive) | -48.4% (active) | 88.3% (inactive) | -57% (active) | 87.1% (inactive) | 98.6% (inactive) | 69.2% (inactive) | 3.79% (active) | 103% (inactive) | -54.2% (active)
10 | Nc1nc(Cl)nc2c1ncn2C1OC(CO)C(O)C1O (stereo not given) | 19.9% (inactive) and 34.4% (inactive) | 110% (inactive) | 93.1% (inactive) and 101% (inactive) | 46.6% (inactive) and 63.7% (inactive) | 80% (inactive) and 87.4% (inactive) | 42.8% (inactive) | 50.6% (inactive) and 52.1% (inactive) | 46.2% (inactive) and 49.9% (inactive) | 24.1% (inactive) and 37.5% (inactive) | 70% (inactive) | 64.8% (inactive) and 44.9% (inactive) | 67% (inactive) | 74.7% (inactive) and 76.4% (inactive) | 71.1% (inactive) and 90.7% (inactive) | 123% (inactive) and 118% (inactive) | 57.6% (inactive) and 63.4% (inactive) | 102% (inactive) and 103% (inactive) | 91.7% (inactive) and 111% (inactive) | 99.1% (inactive) and 85.9% (inactive) | -14% (active) and 4.59% (active)
11 | Cc1cnc(C(=O)NNc2nc3sc4c(c3c(=O)[nH]2)C(C)CCC4)cn1 (stereo not given) | 22.9% (inactive) | -8.7% (active) | 25.3% (inactive) | 8.82% (active) | 5.04% (active) | 43.6% (inactive) | 26.1% (inactive) | 12.3% (inactive) | 11.2% (inactive) | 11.2% (inactive) | 22.6% (inactive) | 14% (inactive) | 15.9% (inactive) | 42.8% (inactive) | 6.15% (active) | 16.7% (inactive) | 23.4% (inactive) | 10.1% (inactive) | 1.78% (active) | 0.29% (active)
12 | Cc1[nH]c(C(=O)Nc2nc3ccc(NC(=O)CCN)cc3s2)c(Cl)c1Cl | 37.4% (inactive) | 86.7% (inactive) | 94% (inactive) | 74.6% (inactive) | 42.6% (inactive) | 73.9% (inactive) | 85.5% (inactive) | 95.8% (inactive) | 92.1% (inactive) | 104% (inactive) | 48.4% (inactive) | 6.04% (active) | 53.8% (inactive) | 51% (inactive) | 81.9% (inactive) | 56.2% (inactive) | 95.7% (inactive) | 52.1% (inactive) | 96.8% (inactive) | 44.1% (inactive)
13 | Cc1ccc(Nc2nc(-c3cc(O)c(C)c(C)c3O)cs2)cc1 | 90.4% (inactive) | 90.2% (inactive) | 102% (inactive) | 99.9% (inactive) | 104% (inactive) | 98.2% (inactive) | 65.8% (inactive) | 88.1% (inactive) | 118% (inactive) | 116% (inactive) | 97.3% (inactive) | 66.5% (inactive) | 109% (inactive) | 104% (inactive) | 99.3% (inactive) | 92.3% (inactive) | 101% (inactive) | 96.6% (inactive) | 104% (inactive) | 96.6% (inactive)
14 | CC[C@H](C)[C@H](NC(=O)[C@@H](N)CCC(N)=O)C(=O)N[C@@H](Cc1ccc(O)cc1)C(=O)N[C@@H](CCCCN)C(=O)N[C@@H](CCCCN)C(=O)N[C@@H](Cc1ccc(O)cc1)C(=O)N[C@@H](CCCNC(=N)N)C(=O)N[C@H](C(=O)N[C@@H](Cc1c[nH]c2ccccc12)C(=O)N[C@@H](Cc1ccc(O)cc1)C(=O)N[C@@H](CCCNC(=N)N)C(=O)N[C@@H](CCCCN)C(=O)N[C@@H](C)C(=O)N[C@@H](Cc1c[nH]c2ccccc12)C(=O)N[C@@H](CCCCN)C(=O)N[C@H](C(=O)N[C@@H](CC(C)C)C(=O)NCC(=O)N[C@@H](CCCCN)C(=O)N[C@H](C(N)=O)C(C)C)C(C)C)[C@@H](C)O | -15.1% (active) | 53.4% (inactive) | 23% (inactive) | 13.3% (inactive) | -4.21% (active) | -21.2% (active) | 59.4% (inactive) | 38.7% (inactive) | -57.9% (active) | 0.119% (active) | 6.03% (active) | 5.04% (active) | -30.6% (active) | -29.7% (active) | 11.4% (inactive) | -29.8% (active) | 34.6% (inactive) | -40.7% (active) | 66.2% (inactive) | -11.8% (active)
